The nature of experiment [1]: cAMP Responsive Elements (CRE) small molecule antagonists, cell-based qHTS assay: qHTS cell viability counter screen (AID 2060913). Note: nearly all actives have a fitted effect of over 40% in size. The gist of the method:
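Cytotoxicity read in the same wells as the CRE-bla HEK293T antagonist assay: after 3 h compound with 0.25 uM NKH477 final and 2 h beta-lactamase substrate, CellTiter-Glo luminescence measured.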

Experiment [2] can be described thus: cAMP Responsive Elements (CRE) small molecule agonists, cell-based qHTS assay: qHTS cell viability counter screen (AID 2060914).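 Note: viability read after 3 h of compound exposure; nearly all actives have a fitted effect of over 50% in size.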 A digest of the protocol:
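Cells are seeded and incubated 18 h, treated with compounds in DMSO for 3 h, read for the bla reporter, then given CellTiter-Glo; luminescence is measured after 30 min at room temperature.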

Each structure is given as a SMILES string. Records with an inconclusive call do not appear. Values without a mark were called inactive. Calls of active or inactive are those of the source. Calls come from the whole dose curve; as a rule, active = well fitted cell-killing curve with a large enough effect in the repeat runs; inconclusive = weak or mixed curves, or effect the other way; inactive = flat fitted curve, though single readings scatter.
% is set by controls: 0 for no effect and ±100 for the full control effect.

Consider `O=C(N/N=C/c1ccccc1O)c1ccncc1`, for which the Potency result in experiment [1] and in experiment [2] was “inactive” in each case.
As to `CO[Si](OC)(OC)OC`, the Potency result in experiment [1] and in experiment [2] was “inactive” in each case.
As to `Cc1ccc(Cl)cc1`, the Potency entry in experiment [1] and in experiment [2] was “inactive” throughout.
`Cc1cc(C)cc([N+](=O)[O-])c1`: the Potency entry in experiment [1] and in experiment [2] was “inactive” in each case.
Turning to `CCCCC(CC)COC(=O)c1ccc(N(C)C)cc1` (configuration not stated), the Potency result in experiment [1] and in experiment [2] was “inactive” each time.
With `COc1ccccc1N=Nc1c(S(=O)(=O)O)cc2cc(S(=O)(=O)O)cc(NC(C)=O)c2c1O`, the Potency result in experiment [1] and in experiment [2] was “inactive” in each case.
Consider `COc1cc(O)c(C(=O)c2ccccc2)cc1S(=O)(=O)O`, for which the Potency entry in experiment [1] and in experiment [2] was “inactive” throughout.
In the case of `CC(C)=CCCC(C)C=O` (configuration not stated), the Potency result in experiment [1] and in experiment [2] was “inactive” throughout.
With `OCCC(O)CO` (configuration not stated), the Potency result in experiment [1] and in experiment [2] was “inactive” throughout.
`Cc1cc(C)c(C)cc1C`: the Potency entry in experiment [1] and in experiment [2] was “inactive” throughout.
As for `CCOC(=O)OC(C)OC(=O)[C@@H]1N2C(=O)[C@@H](NC(=O)[C@H](N)c3ccccc3)[C@H]2SC1(C)C` (some centres not stated), the Potency result in experiment [1] and in experiment [2] was “inactive” throughout.
As to `CCCCCCOC(=O)CCCCCCCC(=O)OCCCCCC`, the Potency result in experiment [1] and in experiment [2] was “inactive” each time.
Consider `CCOC(=O)c1ncn2c1CN(C)C(=O)c1cc(F)ccc1-2`, for which the Potency result in experiment [1] and in experiment [2] was “inactive” in each case.
Consider `NC1(c2ccc(-c3nc4ccn5c(=O)[nH]nc5c4cc3-c3ccccc3)cc2)CCC1`, for which the Potency entry in experiment [1] and in experiment [2] was “inactive” throughout.
For the molecule `CC[C@]1(O)C[C@@H]2CN(CCc3c([nH]c4ccccc34)[C@@](C(=O)OC)(c3cc4c(cc3OC)N(C)[C@H]3[C@@](O)(C(=O)OC)[C@H](OC(C)=O)[C@]5(CC)C=CCN6CC[C@]43[C@@H]65)C2)C1`, the Potency entry in experiment [1] and in experiment [2] was “inactive” each time.
`Oc1ccc(Cc2ccccc2O)cc1`: the Potency entry in experiment [1] and in experiment [2] was “inactive” throughout.
Regarding `O=C(C1CCCCC1)N1CC(=O)N2CCc3ccccc3C2C1` (configuration not stated), the Potency entry in experiment [1] and in experiment [2] was “inactive” in each case.
For the molecule `O=C(OCc1ccccc1)C(=O)OCc1ccccc1`, the Potency result in experiment [1] and in experiment [2] was “inactive” each time.
Take `CCCCCC(N)=O`: the Potency entry in experiment [1] and in experiment [2] was “inactive” in each case.
For the molecule `O=C(c1cc(O)c(O)c(O)c1)c1ccc(O)c(O)c1O`, the Potency entry in experiment [1] and in experiment [2] was “inactive” throughout.
Regarding `O=C(O)CCCCCCCC(=O)O`, the Potency result in experiment [1] and in experiment [2] was “inactive” throughout.
Turning to `Cc1ccc(C)cc1`, the Potency entry in experiment [1] and in experiment [2] was “inactive” in each case.
In the case of `CCCc1cc(=O)[nH]c(=S)[nH]1`, the Potency entry in experiment [1] and in experiment [2] was “inactive” each time.
On to `CCCCC[C@H](O)/C=C/[C@H]1[C@H](O)CC(=O)[C@@H]1C/C=C\CCCC(=O)O`, for which the Potency result in experiment [1] and in experiment [2] was “inactive” in each case.
For `Nc1ccn([C@H]2CS[C@@H](CO)O2)c(=O)n1`, the Potency result in experiment [1] and in experiment [2] was “inactive” throughout.
With `CCC(C)(O)CCC=C(C)C` (configuration not stated), the Potency result in experiment [1] and in experiment [2] was “inactive” in each case.
In the case of `CCCCc1ccc(N)cc1`, the Potency entry in experiment [1] and in experiment [2] was “inactive” throughout.
Turning to `NC(=O)CCCCC(N)=O`, the Potency entry in experiment [1] and in experiment [2] was “inactive” each time.
For `CCC1CO1` (configuration not stated), the Potency entry in experiment [1] and in experiment [2] was “inactive” each time.
With `CO[C@@H]1COCC[C@@H]1N[C@@H]1CC[C@@](C(=O)N2CCc3ncc(C(F)(F)F)cc3C2)(C(C)C)C1`, the Potency result in experiment [1] and in experiment [2] was “inactive” each time.
As to `NS(=O)(=O)c1cc(C2(O)NC(=O)c3ccccc32)ccc1Cl` (configuration not stated), the Potency result in experiment [1] and in experiment [2] was “inactive” in each case.
`O=S(=O)(O)c1ccc(O)c2ncccc12`: the Potency entry in experiment [1] and in experiment [2] was “inactive” each time.
With `CC1(C)CO[C@@H](CC(=O)O)CN1`, the Potency entry in experiment [1] and in experiment [2] was “inactive” in each case.
For the molecule `CCCCCCC(CO)CCCC` (configuration not stated), the Potency result in experiment [1] and in experiment [2] was “inactive” throughout.
With `CC(C=O)c1ccccc1` (configuration not stated), the Potency result in experiment [1] and in experiment [2] was “inactive” each time.
As to `CCCCCCCCCCCCCCCCCCOCCO`, in experiment [1], the viability change, negative = cytotoxic was -9.04% [at 18.9 µM]. The activity change, negative = cytotoxicity in experiment [2] was -6.34% [at 18.9 µM].
For `N=C(N)N1CCc2ccccc2C1` the same measures were -0.283% [at 8.39 µM] and 2.66% [at 8.39 µM].
Take `O=C(O)Cc1ccc(OCCNC[C@H](O)c2ccccc2)cc1`: the Potency result in experiment [1] and in experiment [2] was “inactive” in each case.
In the case of `C=Cc1ccc(C(C)(C)C)cc1`, the Potency entry in experiment [1] and in experiment [2] was “inactive” in each case.
As to `Cc1nc2ccccn2c(=O)c1CCN1CCC(C(=O)c2ccc(F)cc2)CC1`, the Potency entry in experiment [1] and in experiment [2] was “inactive” throughout.
`O=C(O)CCNC(=O)c1ccc(N=Nc2ccc(O)c(C(=O)O)c2)cc1`: the Potency entry in experiment [1] and in experiment [2] was “inactive” each time.
Take `Brc1cc2ccccc2c2ccccc12`: the Potency result in experiment [1] and in experiment [2] was “inactive” in each case.
`CCCCC[Si](OCC)(OCC)OCC`: the Potency entry in experiment [1] and in experiment [2] was “inactive” throughout.
As to `CC(C)CC(=O)C1C(=O)c2ccccc2C1=O`, the Potency result in experiment [1] and in experiment [2] was “inactive” throughout.
For the molecule `CC(C)(C)NCC(O)c1cc(O)cc(O)c1` (configuration not stated), the Potency entry in experiment [1] and in experiment [2] was “inactive” each time.
As for `CC(=O)Nc1ccc(C)c(Cl)c1`, the Potency result in experiment [1] and in experiment [2] was “inactive” each time.
For the molecule `CC1(C)SC(C)(C)SC(C)(C)S1`, the Potency result in experiment [1] and in experiment [2] was “inactive” in each case.
For the molecule `COc1cc(CCC(C)=O)ccc1O`, the Potency result in experiment [1] and in experiment [2] was “inactive” each time.
With `Cc1ncc(CO)c(CN)c1O`, the Potency result in experiment [1] and in experiment [2] was “inactive” throughout.
With `CC1COc2ccccc2N1C(=O)C(Cl)Cl` (configuration not stated), the Potency entry in experiment [1] and in experiment [2] was “inactive” throughout.
Consider `CC(C)OCC1CO1` (configuration not stated), for which the Potency entry in experiment [1] and in experiment [2] was “inactive” each time.
Regarding `C[N+](C)(C)CC(O)CCl` (configuration not stated), the Potency entry in experiment [1] and in experiment [2] was “inactive” throughout.
On to `O=C(Cl)c1c(Cl)c(Cl)c(C(=O)Cl)c(Cl)c1Cl`, for which the Potency entry in experiment [1] and in experiment [2] was “inactive” each time.
For the molecule `Cc1ccc(N)cc1S(=O)(=O)O`, the Potency entry in experiment [1] and in experiment [2] was “inactive” each time.
With `NS(=O)(=O)c1cc(-c2nn[nH]n2)c(NCc2cccs2)cc1Cl`, the Potency result in experiment [1] and in experiment [2] was “inactive” throughout.
For `N[C@@H](CCC(=O)N[C@@H](CS)C(=O)NCC(=O)O)C(=O)O`, the viability change, negative = cytotoxic in experiment [1] was 4.12% [at 18.9 µM]. Further, the activity change, negative = cytotoxicity in experiment [2] is -1.41% [at 18.9 µM].
